Experimental data published in PubChem BioAssay (NCI).
This is part of a sample that, as a whole, favours compounds with a hit. Of some 83,000 tested, about 20% had one in any assay.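 Cells were grown in 96-well plates and exposed to the test compound at a single concentration for 48 hours; results are reported as percent growth, with values below 10 considered active.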 A number with no mark means an inactive call. Calls of active or inactive are those of the source.

What follows are compounds tested on CCRF-CEM leukemia (assay: NCI-60 one-dose screen, 48 h (100 = growth as untreated, 0 = no growth, -100 = all killed)). Settings: 10 µM unless noted.
Procedure: Growth inhibition of the CCRF-CEM human tumor cell line is measured as a screen for anti-cancer activity. Cells are grown in 96 well plates and exposed to the test compound for 48 hours. Compounds are tested at a single concentration, which is 10^-5 M for most compounds. The reported endpoint is percent growth (GI% or GIPRCNT), where numbers from 0 - 100% represent growth inhibition, and numbers from -100% - 0 represent cell death. For example, a value of 40 represents 60% growth inhibition. A value of 0 means no net growth occurred over the course of the experiment. A value of -40 indicates 40% of cells at the beginning of the experiment died by the end of the experiment. A value of -100 means all cells are dead at the end of the experiment.
NCI-60 Human Tumor Cell Lines Screen was performed using the standard one-dose NCI protocol, which is described in more detail at https://dtp.cancer.gov/discovery_development/nci-60/default.htm.
Compounds with GIPRCNT values below 10 were considered active. Activity score was based on GIPRCNT using the following formula: […]
Score is 0 for GIPRCNT values of 100 or above, 50 for GIPRCNT values of 0, and 100 for GIPRCNT values of -100.

Structure (SMILES) | growth
Cc1ncc(C(=O)Nc2ccc(CN3CCN(C)CC3)c(C(F)(F)F)c2)cc1C#Cc1c(N)ncc2ccc(C#N)cc12 | 38.1%
CCN(CC)CCCCCCNc1cccc2cc(Br)cnc12 | 57%
O=C(COc1cccc(/C=C2\Oc3ccccc3C2=O)c1)c1ccc([N+](=O)[O-])cc1 | 63.1%
C=C(C)[C@@H]1CC[C@]2(C(=O)NCCCCCCN(CCCN)CCCN)CC[C@]3(C)[C@H](CC[C@@H]4[C@@]5(C)CC[C@H](OCCCN)C(C)(C)[C@@H]5CC[C@]43C)[C@@H]12 | 11.8% [100 µM]
CC1(C(=O)O)CCC(N)(C(=O)O)C1(C)C (stereo not given) | 89.7%
O=S(=O)(NCc1ccccc1)c1ncnc2nc[nH]c12 | 83.1%
C=C(C)[C@@H]1CC[C@]2(C(=O)NCCNCCNCCN)CC[C@]3(C)[C@H](CC[C@@H]4[C@@]5(C)CCC(=O)C(C)(C)[C@@H]5CC[C@]43C)[C@@H]12 | -11.3% [100 µM] (active)
Cc1ccc(S(=O)(=O)N/N=C2\CC3CCC2(C)C3(C)C)cc1 (stereo not given) | 112%
CCc1ccc(NC(=O)N[C@@H](Cc2cc(F)cc(F)c2)C(=O)N[C@@H]2C(=O)N3C[C@H](O)C[C@H]3C(=O)N3CCOC[C@H]3C(=O)N[C@@H](C)C(=O)N3C[C@H](C)C[C@H]3C(=O)O[C@H]2C)cc1 | 50.9%
COc1cc2c(cc1OC(C)=O)C(=O)CCCC2 | 102%
CCCCC(CCCCCC(CCCC)C1NC(C)Cc2cc(OC)c(OC)cc21)C1NC(C)Cc2cc(OC)c(OC)cc21 (stereo not given) | -43.3% (active)
CCOC(=O)c1nn(C2CCCCO2)c2ccc(NC(=O)CN3CCCC3)cc12 (stereo not given) | 108%
Cc1cc(N2CCCCCC2)nc(N2CCN(CC(=O)Nc3ccc4c(ccn4Cc4ccccc4)c3)CC2)n1 | 50.2%
Cn1c(=O)c(C#N)c(-c2ccco2)n2c(S(=O)(=O)Cc3ccccc3)nnc12 | 77.4%
C=C(C)C1CCC2(C(=O)O)CCC3(C)C(CCC4C5(C)CCC(OC(=O)NCc6ccccc6)C(C)(C)C5CCC43C)C12 (stereo not given) | 36.6%
Ic1ccc2[nH]cc(SSc3c[nH]c4ccc(I)cc34)c2c1 | 8.16% (active)
Cn1cc(-c2noc(-c3cn(C)c4ncccc34)n2)c2cc(Cl)ccc21 | 99.8%
COc1cc2c(c(OC)c1OC)-c1cc(I)c(O)cc1[C@@H](NC(C)=O)CC2 | 30%
O=C1C(Cl)=C(Nc2ccc3cn[nH]c3c2)C(=O)c2ccccc21 | -43.8% (active)
CC(C)C1=NOC(=O)C1=Cc1cn(-c2ccco2)nc1-c1ccccc1 | 32.9%

Structure (SMILES) | growth
CCN1CCN(CC(=O)Nc2nc3ccc(NCc4ccc(Cl)cc4)cc3s2)CC1 | 50%
CCOc1cc(NC(=O)c2ccccc2)c(OCC)cc1N | 107%
CC1=CC[C@@H]2C(C)(C)C(=O)CC[C@@]2(C)[C@@H]1COc1ccc2ccc(=O)oc2c1 | 61.9%
Cc1ccc(-c2cc(-c3ccc(C)cc3)nc(NCCNc3ccnc4cc(Cl)ccc34)n2)cc1 | 2.06% (active)
COc1c(B(O)O)cccc1-c1nc2ccc3[nH]ncc3c2c2c1CCC2 | 64.2%
Cc1ccc(N)c(O)c1 | 77.9%
CC1Cc2ccc(OCCN(C)C)cc2C1=O (stereo not given) | 103%
C=C(C)[C@@H]1CC[C@]2(C)[C@H](CC=C3[C@@H]4[C@@H](C)[C@H](C)CC[C@]4(C(N)=O)CC[C@]32C)[C@@]1(C)CCC#N | -7.62% [100 µM] (active)
CCOC(=O)c1c[nH]n2c(=S)ncnc12 | 101%
O=C(OCc1ccc2c(Cl)cc(Cl)c(O)c2n1)N1CCN(C(=O)c2cc3cc(F)ccc3[nH]2)CC1 | 13.4%
COc1ccc(C(C(=O)O)c2ccc(OC)cc2)cc1 | 100%
C#CC(OC(=O)N(C)C)(c1ccccc1)c1ccc(F)cc1 (stereo not given) | 116%
Oc1c(CNCCNCc2cc(Cl)cc(Cc3ccccc3)c2O)cc(Cl)cc1Cc1ccccc1 | 8.47% (active)
COc1ccc(NC(=S)NNc2ccc(-c3ccc(OC)c(OC)c3)nn2)cc1 | 103%
C=C(C)[C@@H]1CC[C@]2(COCCC#N)CC[C@]3(C)[C@H](CC[C@@H]4[C@@](C)(CCCNCCC#N)[C@H](C(=C)C)CC[C@]43C)[C@@H]12 | 1.32% [100 µM] (active)
Cc1cc(C)c(O)c(CNCCCCCCNCc2cc(C)cc(C)c2O)c1 | -19.9% (active)
COc1ccc(/C=C/C=C\C(=O)c2ccc(-n3ccnc3)cc2)cc1 | 80.2%
c1nc(N2CCOCC2)c2[nH]ccc2n1 | 107%
CCOC(=O)/C(C#N)=C(\C)CCc1ccccc1 | 102%
COc1cc(C)cc2oc3oc(=O)c(C(=O)c4cc5cc(Br)ccc5o4)cc3c(=O)c12 | 120%
